{"source": "PubChem BioAssay (NCI)", "note": "Compounds without any hit were thinned out: in the full panel of roughly 83,000, 20% have a hit.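 Assay: single dose, 48 h. Readout: percent growth (0 = no net growth; negative = cell death). Active: <10.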 Values without a mark were called inactive. Activity calls are given as the source filed them.", "data": [{"tested_on": "UO-31 renal", "assay": "NCI-60 one-dose screen, 48 h (100 = growth as untreated, 0 = no growth, -100 = all killed)", "conditions": "10 µM unless noted", "values": [{"compound": "COc1ccc(C(O)c2cc3c(N)c(C(=O)Nc4cccc(OC)c4)sc3nc2C)cc1", "note": "(stereo unspecified)", "growth": "25%"}, {"compound": "CCN(CC)S(=O)(=O)c1cccc([N+](=O)[O-])c1", "growth": "82.6%"}, {"compound": "CCOC(=O)C1CC(=O)c2cc(OC)c(OC)cc2C1", "note": "(stereo unspecified)", "growth": "93.6%"}, {"compound": "c1ccc(CCSc2ncnc3nc[nH]c23)cc1", "growth": "84.4%"}, {"compound": "O=S(=O)(NCCCNc1nccc(-c2c(-c3ccccc3)nc3occn23)n1)c1ccc(Cl)cc1", "growth": "44.4%"}, {"compound": "Cc1nc2sc(C(=O)Nc3ccccc3)c(N)c2cc1C(=O)c1ccc(C(F)(F)F)cc1", "growth": "90.7%"}, {"compound": "Nc1ncc(C#Cc2cncc(NC(=O)c3cccc(C(F)(F)F)c3)c2)c2cccnc12", "growth": "33.7%"}, {"compound": "CCCCCCCCCCCCCCCC(=O)OC[C@@]1(O)C[C@@]23CC[C@@H]4C(C)(C)CCC[C@@]4(C)[C@@H]2CC[C@H]1C3", "growth": "84.7%"}, {"compound": "CC1(C)CN(c2cnc(C(=O)Nc3cc(F)cc4cccnc34)cn2)CCN1", "growth": "40.9%"}, {"compound": "O=S(=O)(NCCCNc1nccc(-c2c(-c3ccc(F)c(O)c3)nc3sccn23)n1)c1ccc(F)cc1", "growth": "-1.81% (active)"}, {"compound": "CC1(C)CN(Cc2ccccc2)CCN1Cc1ccccc1", "growth": "93.6%"}, {"compound": "COc1ccc(Cn2nc(-c3ccccc3)c3c2CCc2cnoc2-3)cc1", "growth": "70%"}, {"compound": "O=C(Nc1ccc2ncnc(Nc3ccc(Oc4cccc(F)c4)c(Cl)c3)c2c1)c1ccc(CN2CCOCC2)cc1", "growth": "20.3%"}, {"compound": "O=C1/C(=C/c2ccc(O)cc2)COc2ccc(-c3ccccc3)cc21", "growth": "42.9%"}, {"compound": "CCCCc1ccc(Nc2nnc(SCC(=O)NC(=O)NCC)s2)cc1", "growth": "84.4%"}, {"compound": "Fc1ccccc1CSc1ncnc2nc[nH]c12", "growth": "94.9%"}, {"compound": "COc1ccc(-c2cnnc3c(-c4cccc(C(F)(F)F)c4)cnn23)cc1", "growth": "57.6%"}, {"compound": "CC(=O)Nc1ccc(C(=O)Nc2cc(-c3ccccc3)ccc2N)cc1", "growth": "48.7%"}, {"compound": "Cc1ccc(C2CC(c3cccc(Nc4ccncc4)c3)=NN2c2ccc(Cl)cc2)cc1", "note": "(stereo unspecified)", "growth": "-99.4% (active)"}, {"compound": "CC(C)[N+](C)(CCOC(COc1ccccc1)COc1ccccc1)C(C)C", "growth": "88.8%"}, {"compound": "FC(F)(F)c1cccc(Oc2ccc(Nc3ncnc4ccc(OCCCN5CCOCC5)cc34)cc2Cl)c1", "growth": "21.6%"}, {"compound": "COc1ccc(/C=C2\\COc3ccc(-c4ccccc4)cc3C2=O)cc1O", "growth": "40.6%"}, {"compound": "Cc1ccccc1-c1cc(Cc2ccc(F)cc2)c(=O)[nH]n1", "growth": "70.5%"}, {"compound": "CC(=O)N1N=C(c2cccc(Nc3ccncc3)c2)CC1c1ccccc1", "note": "(stereo unspecified)", "growth": "80.6%"}, {"compound": "COc1cccc(/C=C2\\COc3ccc(-c4ccccc4)cc3C2=O)c1", "growth": "-38.1% (active)"}, {"compound": "O=C1NC(=S)NC(=O)C1=Cc1cccc(C=C2C(=O)NC(=S)NC2=O)c1", "growth": "91%"}, {"compound": "Cc1ccc(/C=C/C(=O)c2ccc(N)cc2)c(C)c1", "growth": "11.7%"}, {"compound": "FC(F)(F)Oc1cccc(-c2cc(NCCCCCCNc3cc(-c4cccc(OC(F)(F)F)c4)nc4ccc(N5CCCC5)cc34)c3cc(N4CCCC4)ccc3n2)c1", "growth": "35%"}, {"compound": "CS(=O)(=O)c1ccc(-c2cc3c(oc2=O)-c2ccccc2OC3O)cc1", "note": "(stereo unspecified)", "growth": "74%"}, {"compound": "O=C1c2cccnc2C(=O)c2nc3cc(N4CCN(C5CC5)CC4)ccc3nc21", "growth": "-100% (active)"}, {"compound": "CN1CCN(CCCOc2ccc3ncnc(Nc4ccc(Oc5cccc(C(F)(F)F)c5)c(Cl)c4)c3c2)CC1", "growth": "20.1%"}, {"compound": "COc1cc(/C=N/NC(=O)c2ccccc2Nc2cccc(C(F)(F)F)c2)ccc1O", "growth": "74.8%"}, {"compound": "COc1ccc(/C=C/C(=O)c2ccc(Nc3ncnc4ccccc34)cc2)cc1OC", "growth": "71.2%"}, {"compound": "COc1cc(C2CC(c3cccc(Nc4ccncc4)c3)=NN2c2ccccc2)cc(OC)c1OC", "note": "(stereo unspecified)", "growth": "53.3%"}, {"compound": "COc1cccc(CCC(=O)c2cc3c(N)c(C(=O)Nc4cccc(Cl)c4C)sc3nc2C)c1", "growth": "30.7%"}, {"compound": "COc1ccc(-c2nc(N/N=C/c3ccco3)nc(N3CCOCC3)c2C#N)cc1", "growth": "28.7%"}, {"compound": "COc1ccc(C(=O)c2cc3c(N)c(C(=O)Nc4cccc5ccccc45)sc3nc2C)cc1", "growth": "36.3%"}, {"compound": "C#CCn1cc(C=C2C(=O)NC(=S)NC2=O)c2cc(Cl)ccc21", "growth": "-73.4% (active)"}]}, {"tested_on": "TK-10 renal", "assay": "NCI-60 one-dose screen, 48 h (100 = growth as untreated, 0 = no growth, -100 = all killed)", "conditions": "10 µM unless noted", "values": [{"compound": "COc1ccc(C(O)c2cc3c(N)c(C(=O)Nc4cccc(OC)c4)sc3nc2C)cc1", "note": "(stereo unspecified)", "growth": "39.9%"}, {"compound": "CCN(CC)S(=O)(=O)c1cccc([N+](=O)[O-])c1", "growth": "90%"}, {"compound": "CCOC(=O)C1CC(=O)c2cc(OC)c(OC)cc2C1", "note": "(stereo unspecified)", "growth": "126%"}, {"compound": "c1ccc(CCSc2ncnc3nc[nH]c23)cc1", "growth": "122%"}, {"compound": "O=S(=O)(NCCCNc1nccc(-c2c(-c3ccccc3)nc3occn23)n1)c1ccc(Cl)cc1", "growth": "102%"}, {"compound": "Cc1nc2sc(C(=O)Nc3ccccc3)c(N)c2cc1C(=O)c1ccc(C(F)(F)F)cc1", "growth": "104%"}, {"compound": "Nc1ncc(C#Cc2cncc(NC(=O)c3cccc(C(F)(F)F)c3)c2)c2cccnc12", "growth": "84.8%"}, {"compound": "CCCCCCCCCCCCCCCC(=O)OC[C@@]1(O)C[C@@]23CC[C@@H]4C(C)(C)CCC[C@@]4(C)[C@@H]2CC[C@H]1C3", "growth": "100%"}, {"compound": "CC1(C)CN(c2cnc(C(=O)Nc3cc(F)cc4cccnc34)cn2)CCN1", "growth": "79.3%"}, {"compound": "O=S(=O)(NCCCNc1nccc(-c2c(-c3ccc(F)c(O)c3)nc3sccn23)n1)c1ccc(F)cc1", "growth": "27.6%"}, {"compound": "CC1(C)CN(Cc2ccccc2)CCN1Cc1ccccc1", "growth": "96.3%"}, {"compound": "COc1ccc(Cn2nc(-c3ccccc3)c3c2CCc2cnoc2-3)cc1", "growth": "105%"}, {"compound": "O=C(Nc1ccc2ncnc(Nc3ccc(Oc4cccc(F)c4)c(Cl)c3)c2c1)c1ccc(CN2CCOCC2)cc1", "growth": "53.6%"}, {"compound": "O=C1/C(=C/c2ccc(O)cc2)COc2ccc(-c3ccccc3)cc21", "growth": "83.9%"}, {"compound": "CCCCc1ccc(Nc2nnc(SCC(=O)NC(=O)NCC)s2)cc1", "growth": "107%"}, {"compound": "Fc1ccccc1CSc1ncnc2nc[nH]c12", "growth": "142%"}, {"compound": "COc1ccc(-c2cnnc3c(-c4cccc(C(F)(F)F)c4)cnn23)cc1", "growth": "21%"}, {"compound": "CC(=O)Nc1ccc(C(=O)Nc2cc(-c3ccccc3)ccc2N)cc1", "growth": "59.5%"}, {"compound": "Cc1ccc(C2CC(c3cccc(Nc4ccncc4)c3)=NN2c2ccc(Cl)cc2)cc1", "note": "(stereo unspecified)", "growth": "-80.9% (active)"}, {"compound": "CC(C)[N+](C)(CCOC(COc1ccccc1)COc1ccccc1)C(C)C", "growth": "94.1%"}, {"compound": "FC(F)(F)c1cccc(Oc2ccc(Nc3ncnc4ccc(OCCCN5CCOCC5)cc34)cc2Cl)c1", "growth": "46%"}, {"compound": "COc1ccc(/C=C2\\COc3ccc(-c4ccccc4)cc3C2=O)cc1O", "growth": "67.7%"}, {"compound": "Cc1ccccc1-c1cc(Cc2ccc(F)cc2)c(=O)[nH]n1", "growth": "122%"}, {"compound": "CC(=O)N1N=C(c2cccc(Nc3ccncc3)c2)CC1c1ccccc1", "note": "(stereo unspecified)", "growth": "99.5%"}, {"compound": "COc1cccc(/C=C2\\COc3ccc(-c4ccccc4)cc3C2=O)c1", "growth": "-5.26% (active)"}, {"compound": "O=C1NC(=S)NC(=O)C1=Cc1cccc(C=C2C(=O)NC(=S)NC2=O)c1", "growth": "104%"}, {"compound": "Cc1ccc(/C=C/C(=O)c2ccc(N)cc2)c(C)c1", "growth": "106%"}, {"compound": "FC(F)(F)Oc1cccc(-c2cc(NCCCCCCNc3cc(-c4cccc(OC(F)(F)F)c4)nc4ccc(N5CCCC5)cc34)c3cc(N4CCCC4)ccc3n2)c1", "growth": "-89.7% (active)"}, {"compound": "CS(=O)(=O)c1ccc(-c2cc3c(oc2=O)-c2ccccc2OC3O)cc1", "note": "(stereo unspecified)", "growth": "99.9%"}, {"compound": "O=C1c2cccnc2C(=O)c2nc3cc(N4CCN(C5CC5)CC4)ccc3nc21", "growth": "0.122% (active)"}, {"compound": "CN1CCN(CCCOc2ccc3ncnc(Nc4ccc(Oc5cccc(C(F)(F)F)c5)c(Cl)c4)c3c2)CC1", "growth": "19.3%"}, {"compound": "COc1cc(/C=N/NC(=O)c2ccccc2Nc2cccc(C(F)(F)F)c2)ccc1O", "growth": "126%"}, {"compound": "COc1ccc(/C=C/C(=O)c2ccc(Nc3ncnc4ccccc34)cc2)cc1OC", "growth": "98.8%"}, {"compound": "COc1cc(C2CC(c3cccc(Nc4ccncc4)c3)=NN2c2ccccc2)cc(OC)c1OC", "note": "(stereo unspecified)", "growth": "82.8%"}, {"compound": "COc1cccc(CCC(=O)c2cc3c(N)c(C(=O)Nc4cccc(Cl)c4C)sc3nc2C)c1", "growth": "52.9%"}, {"compound": "COc1ccc(-c2nc(N/N=C/c3ccco3)nc(N3CCOCC3)c2C#N)cc1", "growth": "89.8%"}, {"compound": "COc1ccc(C(=O)c2cc3c(N)c(C(=O)Nc4cccc5ccccc45)sc3nc2C)cc1", "growth": "60.5%"}, {"compound": "C#CCn1cc(C=C2C(=O)NC(=S)NC2=O)c2cc(Cl)ccc21", "growth": "16.1%"}]}]}
